In the supplement of paper PMC6953052:
Several values for one entry are separate records, joined by “and”; a condition that tells them apart may be missing. Equal values may be shown once. ± gives the standard deviation of the averaged measurements. Over roughly 1,700 compounds, “fraction of GFP-LC3-positive cells (≥5 vesicles/cell)” has its median near 0.058; the highest 2% begin near 0.59. Only a selection was taken, and the highest values are over-represented in it overall.

tested on: CbCln3 +/+ GFP-LC3 cerebellar neuronal cells; test: fraction of GFP-LC3-positive cells (≥5 vesicles/cell); higher = more autophagosome accumulation
How it was run: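 By pin transfer, ~50 nL of compound in DMSO went in duplicate into 384-well plates holding 2 × 10^3 wild-type or mutant CbCln3 cerebellar cells per well that stably express GFP-LC3, followed by 24 h at 33 °C. The final 30 min included Hoechst 33342 and LysoTracker Red, and then came 3.2% PFA fixation and 10× imaging of three fields per well. Each value gives the fraction of cells above a vesicle threshold, averaged across duplicates, with CellProfiler counting GFP-LC3 vesicles and out-of-focus images left out. The threshold is 5 or more vesicles per cell.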

Point of comparison: `O=C(O)c1ccc2nc(-c3ccccc3)c(-c3ccccc3)nc2c1`, “fraction of GFP-LC3-positive cells” value 0.0605. Against it:
- COc1ccc(C(=O)c2ccccc2)c(O)c1 [Oxybenzone] — higher, 0.0797
- COC(=O)/C=C/c1cc(O)ccc1O — higher, 0.852
- Oc1cc(O)cc(/C=C/c2ccc(O)c(O)c2)c1 [Piceatannol] — higher, 0.357
- Oc1cc(O)cc(/C=C/c2ccc(O)c(O)c2)c1 — higher, 0.173
- CCCCCCCC/C=C\CCCCCCCCOC[C@H](COP(=O)([O-])OCC[N+](C)(C)C)OC(C)=O — lower, 0.0408 ± 0.0017
- C[n+]1cccc(C(=O)[O-])c1 [Trigonelline] — lower, 0.042
- Cn1cnc2c(NCc3ccccc3)nc(NCCO)nc21 — higher, 0.0719
- Cn1cnc2c(NCc3ccccc3)nc(NCCO)nc21 [olomoucine] — lower, 0.058
- O.O.O=c1c(O)c(-c2ccc(O)c(O)c2)oc2cc(O)cc(O)c12 [Quercetine dihydrate] — higher, 0.0843
- CSCC[C@@H](C=O)NC(=O)[C@H](CC(C)C)NC(=O)[C@H](CC(C)C)NC(C)=O — higher, 0.0674
- CCCC[C@@H](C=O)NC(=O)[C@H](CC(C)C)NC(=O)[C@H](CC(C)C)NC(C)=O — higher, 0.926
- CC(=O)N[C@@H](CC(C)C)C(=O)N[C@@H](CC(C)C)C(=O)N[C@H](C=O)CCCNC(=N)N [Leupeptin] — lower, 0.0499
- Nc1ccn([C@H]2CC[C@@H](CO)O2)c(=O)n1 [Zalcitabine] — higher, 0.11
- O=C1CCc2c(ccc3ccccc23)O1 [Splitomycin] — lower, 0.0416
- O=C1C=CC(=O)c2c1ccc1c2ccc2ccccc21 [Chrysene-1,4-quinone] — higher, 0.597
- CCCCCCCCCCC(=O)O [Undecanoic acid] — higher, 0.0729
- CC(=O)Oc1cc(C(C)C)c(OCCN(C)C)cc1C.Cl [Moxisylyte hydrochoride] — higher, 0.0756
- CS(=O)(=O)c1ccc([C@@H](O)[C@@H](CO)NC(=O)C(Cl)Cl)cc1 [Thiamphenicol] — lower, 0.0366
- COc1ccc(CC(N)C(=O)N[C@H]2[C@@H](O)[C@H](n3cnc4c(N(C)C)ncnc43)O[C@@H]2CO)cc1 (stereo not given in full) [puromycin] — higher, 0.276
- N=C(N)N1CCc2ccccc2C1.N=C(N)N1CCc2ccccc2C1.O=S(=O)(O)O [Debrisoquin sulfate] — lower, 0.0501
- C/C=C(/C(=C/C)c1ccc(O)cc1)c1ccc(O)cc1 [Dienestrol] — higher, 0.14
- CCCCC/C=C/C/C=C/CCCCCCCCCCC(=O)O [12(Z), 15(Z)-Heneicosadienoic acid] — lower, 0.0338
- NC(CO)(CO)CO.O=C(c1ccccc1)c1ccc2n1CCC2C(=O)O (stereo not given) [Ketorolac tromethamine] — lower, 0.0452
- CC(C)(C)NCC(O)COc1cccc2c1CC(O)C(O)C2 (stereo not given) [Nadolol] — lower, 0.0452
- O=C(O)c1ccccc1Nc1ccccc1 — lower, 0.0543
- CO[C@H]1/C=C/O[C@@]2(C)Oc3c(C)c(O)c4c(O)c(c(/C=N/N5CCN(C)CC5)c(O)c4c3C2=O)NC(=O)/C(C)=C\C=C\[C@H](C)[C@H](O)[C@@H](C)[C@@H](O)[C@@H](C)[C@H](OC(C)=O)[C@@H]1C [Rifampicin] — lower, 0.0415
- C[C@]12CCC(=O)C=C1CC[C@@H]1[C@@H]2C(=O)C[C@@]2(C)[C@H]1CC[C@]2(O)C(=O)CO [Cortisone] — lower, 0.0551
- CCCCCCCC/C=C/CCCCCCCCCCC(=O)O [12(Z) Heneicosenoic acid] — lower, 0.0354
- CCC1(c2ccccc2)C(=O)NCNC1=O [Primidone] — lower, 0.0329
- CC(C)Cn1c(=O)n(C)c(=O)c2[nH]cnc21 — lower, 0.0399
- CN1C(C(=O)Nc2ccccn2)=C(O)c2ccccc2S1(=O)=O [piroxicam] — lower, 0.0598
- C[C@H](NCCc1ccc(O)cc1)[C@H](O)c1ccc(O)cc1.Cl [Ritodrine hydrochloride] — lower, 0.0423
- CO[C@H]1C[C@@H]2CC[C@@H](C)[C@@](O)(O2)C(=O)C(=O)N2CCCC[C@H]2C(=O)O[C@H]([C@H](C)C[C@@H]2CC[C@@H](O)[C@H](OC)C2)CC(=O)[C@H](C)/C=C(\C)[C@@H](O)[C@@H](OC)C(=O)[C@H](C)C[C@H](C)/C=C/C=C/C=C/1C — lower, 0.0529
- N#Cc1c(-c2ccccc2)no[n+]1[O-] [Furoxan] — higher, 0.597
- COc1cc(CNC(=O)CCCC/C=C/C(C)C)ccc1O [Capsaicin] — higher, 0.0783
- Cc1cccc(Nc2ccncc2S(=O)(=O)NC(=O)NC(C)C)c1 [Torsemide] — higher, 0.0886
- CC(/C=C/C(=O)NO)=C\[C@@H](C)C(=O)c1ccc(N(C)C)cc1 [trichostatin-A] — higher, 0.799
- CN(C)N=Nc1[nH]cnc1C(N)=O [Dacarbazine] — lower, 0.0174
- CC/C=C\C/C=C\C/C=C\C/C=C\C=C\C(O)CCCC(=O)O (racemic) — higher, 0.07
- CCCCNC(=O)NS(=O)(=O)c1ccc(C)cc1 [Tolbutamide] — lower, 0.0602
- Cc1ccc(S(=O)(=O)N[C@@H](Cc2ccccc2)C(=O)CCl)cc1 [Tosyl-Phe-CMK (TPCK)] — higher, 0.744
- Cc1ccc(S(=O)(=O)N[C@@H](Cc2ccccc2)C(=O)CCl)cc1 — higher, 0.315
- CCCCNC(=O)NS(=O)(=O)c1ccc(C)cc1 — lower, 0.046
- O=C(O)c1ccccc1OP(=O)(O)O [Fosfosal] — lower, 0.0551
- O[C@H]1[C@H]2c3cc4c(cc3CN3CCC(=C[C@@H]1O)[C@H]23)OCO4 [Lycorine] — higher, 0.424
- CC(=O)CC(c1ccc([N+](=O)[O-])cc1)c1c(O)c2ccccc2oc1=O (stereo not given) [Acenocoumarol] — higher, 0.0753
- CCCCC/C=C\C/C=C\C/C=C\C=C\C1CCCC(=O)O1 (racemic) [(±)5-HETE Lactone] — higher, 0.0775
- CCCCNc1ccc(C(=O)OCCOCCOCCOCCOCCOCCOCCOCCOCCOC)cc1 [Benzonatate] — lower, 0.0604
- CCCCCCCCCCCCCCCCOCC(CO)OC(C)=O (stereo not given) [1-Hexadecyl-2-O-acetyl-glycerol] — higher, 0.076
- CCCCCCCCCCCCCCCCOCC(CO)OC(C)=O (stereo not given) — lower, 0.0373
- CCN(CC)CCNC(=O)COc1ccc(OC)cc1.Cl [Mefexamide hydrochloride] — higher, 0.0712
- CC1=C(/C=C/C(C)=C/C=C/C(C)=C/C(=O)O)C(C)(C)CCC1 — higher, 0.0875
- CC1=C(/C=C/C(C)=C/C=C/C(C)=C/C(=O)O)C(C)(C)CCC1 [Retinoic acid, all trans] — lower, 0.0413
- O=C(CCCCC(=O)Nc1c(I)cc(I)c(C(=O)O)c1I)Nc1c(I)cc(I)c(C(=O)O)c1I [Iodipamide] — higher, 0.064
- CCCCC[C@H](O)/C=C/[C@H]1C(=O)C[C@H](O)[C@@H]1C/C=C\CCCC(=O)O [Prostaglandin D2] — lower, 0.0347
- CCCCC[C@H](O)/C=C/[C@H]1C(=O)C[C@H](O)[C@@H]1C/C=C\CCCC(=O)O — lower, 0.0396
- Cc1ccc2c(c1)C(=O)C1(O)CCN(c3ccccc3)C1=N2 (stereo not given) [Blebbistatin] — lower, 0.0372
- CC(=O)S[C@@H]1CC2=CC(=O)CC[C@]2(C)[C@H]2CC[C@@]3(C)[C@@H](CC[C@@]34CCC(=O)O4)[C@H]12 [Spironolactone] — lower, 0.0439
- CCCCCCCC/C=C\C/C=C\C/C=C\CCCC(=O)O — lower, 0.0292
- CCCCCCCC/C=C\C/C=C\C/C=C\CCCC(=O)O [Mead acid (20:3 n-9)] — lower, 0.0545
- N/C(=N\C(=O)c1nc(Cl)c(N)nc1N)NCc1ccccc1 — lower, 0.0546
- Cl.N/C(=N\C(=O)c1nc(Cl)c(N)nc1N)NCc1ccccc1 [Benzamil hydrochloride] — lower, 0.0345
- N/C(=N\C(=O)c1nc(Cl)c(N)nc1N)NCc1ccc(Cl)cc1Cl — higher, 0.6
- CC(N/C(=N\C#N)Nc1ccncc1)C(C)(C)C (stereo not given) [Pinacidil] — lower, 0.0274
- CCN(CC)CCCCCCCCOC(=O)c1cc(OC)c(OC)c(OC)c1 — lower, 0.0457
- CN1CCC(=C2c3ccccc3Sc3ccccc32)CC1.O=C(O)/C=C\C(=O)O [Pimethixene maleate] — higher, 0.0718
- CNCCc1ccccn1.CS(=O)(=O)O.CS(=O)(=O)O [Betahistine mesylate] — higher, 0.0666
- CN(C)CCN(Cc1ccc(Cl)cc1)c1ccccn1.Cl [Chloropyramine hydrochloride] — lower, 0.056
- c1ccc(CN(CCN(Cc2ccccn2)Cc2ccccn2)Cc2ccccn2)nc1 — higher, 0.755
- CC(C)(Sc1cc(C(C)(C)C)c(O)c(C(C)(C)C)c1)Sc1cc(C(C)(C)C)c(O)c(C(C)(C)C)c1 [Probucol] — lower, 0.0472
- COc1cc2ccc(=O)oc2cc1O [Scopoletin] — lower, 0.0458
- CCOC(=O)Oc1c(OC)cc(C(=O)O[C@@H]2C[C@@H]3CN4CCc5c([nH]c6cc(OC)ccc56)[C@H]4C[C@@H]3[C@H](C(=O)OC)[C@H]2OC)cc1OC [Syrosingopine] — higher, 0.251
- CCn1cc(C(=O)O)c(=O)c2cc(F)c(N3CCNCC3)nc21 [Enoxacin] — lower, 0.045
- Cc1cc2ncc(-c3ccccc3)nc2cc1C — higher, 0.0688
- O=C(O)CNC(=O)C(CS)Cc1ccccc1 (stereo not given) [Thiorphan] — lower, 0.0564
- O=C(O)CNC(=O)C(CS)Cc1ccccc1 (stereo not given) — higher, 0.0651
- COc1cccc2c1C(=O)c1c(O)c3c(c(O)c1C2=O)C[C@@](O)(C(=O)CO)C[C@@H]3O[C@H]1C[C@H](N)[C@H](O)[C@H](C)O1.Cl [Doxorubicin hydrochloride] — higher, 0.482
- COc1cccc2c1C(=O)c1c(O)c3c(c(O)c1C2=O)C[C@@](O)(C(=O)CO)C[C@@H]3O[C@H]1C[C@H](N)[C@H](O)[C@H](C)O1.Cl [doxorubicin] — higher, 0.608
- COc1cccc2c1C(=O)c1c(O)c3c(c(O)c1C2=O)C[C@@](O)(C(C)=O)C[C@@H]3O[C@H]1C[C@H](N)[C@H](O)[C@H](C)O1.Cl [Daunorubicin hydrochloride] — higher, 0.568
- CC[N+](CC)(CC)CC(=O)Nc1c(C)cccc1C.[Br-] — lower, 0.0348
- CC(C)N1CCN(c2ccc(OC[C@H]3CO[C@](Cn4cncn4)(c4ccc(Cl)cc4Cl)O3)cc2)CC1 [Terconazole] — higher, 0.0686
- c1ccc2c(Cc3c[nH]c4ccccc34)c[nH]c2c1 — higher, 0.0651
- c1ccc2c(Cc3c[nH]c4ccccc34)c[nH]c2c1 [Diindolylmethane] — higher, 0.0761
- Nc1nc(=O)c2c([nH]1)NCC(CNc1ccc(C(=O)N[C@@H](CCC(=O)[O-])C(=O)[O-])cc1)N2C=O.[Ca+2] (stereo not given in full) [Folinic acid calcium salt] — lower, 0.0553
- CC[C@H]1[C@@H]2C=C[C@@H]3[C@H]4C/C=C\C(=O)NCCC[C@@H]5NC(=O)C(=C5O)C(=O)CC[C@@H]4C[C@@H]3[C@H]2C[C@H]1C [Ikarugamyin] — higher, 0.69
- CC1=C(C(=O)O)N2C(=O)[C@@H](NC(=O)[C@H](N)c3ccccc3)[C@H]2SC1.O [Cephalexin monohydrate] — lower, 0.0422
- OC[C@H]1NC[C@H](O)[C@@H](O)[C@@H]1O [deoxynorjrimycin(1)] — lower, 0.0354
- O=C(O)c1cc(-c2ccc(F)cc2F)ccc1O [Diflunisal] — lower, 0.0501

With `N#CC(=C(/N)Sc1ccccc1N)/C(C#N)=C(\N)Sc1ccccc1N` the “fraction of GFP-LC3-positive cells” value was 0.0648 and 0.109.
